{"source": "PubChem BioAssay AID938", "about": "(National Center for Advancing Translational Sciences (NCATS), 2007)", "note": "Where “and” joins values, the source holds several entries; their conditions need not be identical. Equal entries are not always repeated. In all, about 73,000 compounds went through this assay and about 1,800 (2.5%) were called active. Another 13% or so got no clear call; they are omitted. The call rests on the fitted dose curve; in most records, active means well fitted activation curve with a large enough effect; inconclusive means small, poorly fitted or top-dose-only effect; inactive means no such curve, though single readings can be large or run the other way. For the sample, actives were picked, then their nearest neighbours and some compounds at random. Potency means the concentration at half of the fitted maximal effect.", "data": [{"experiment": "qHTS Assay for Agonists of the Thyroid Stimulating Hormone Receptor: Activators of Intracellular cAMP Concentrations in Parental HEK 293; further: nearly all actives have a fitted effect of over 55% in size; on activation: % of control where 0% means no effect", "conditions": "parental HEK293 CNG cAMP sensor, membrane potential fluorescence; series mostly up to 57.1 µM; activation: at the top concentration", "text": "NIH Chemical Genomics Center [NCGC]\nNIH Molecular Libraries Screening Centers Network [MLSCN]\nPI Name: Dr. Marvin Gershengorn\nThis cell based assay utilized a cyclic nucleotide gated ion channel (CNG) as a biosensor for cAMP induction. HEK 293 cells stably expressing the modified CNG were purchased from BD biosciences (http://www.atto.com/products/actone/features_benefits.shtml) . Stimulation of cAMP production causes the CNG to open and subsequent membrane depolarization to occur. A fluorescent membrane potential dye (BD biosciences) was utilized to detect cAMP stimulation in cells.\nThe cells were maintained in DMEM medium (Invitrogen) containing 10 % FBS (Hyclone), 100 units/ml Penicillin, 100 ug/ml Streptomycin (Invitrogen), and 250 ug/ml Geneticin (Invitrogen) and 1 ug/ml Puromycin (Invitrogen) at 37C in 5% CO2. This assay was used as a counterscreen to \"qHTS Assay for Agonists of the Thyroid Stimulating Hormone Receptor\", to control for compounds signaling through endogenous receptors and other targets of HEK 293 cells.\nNCGC Assay Protocol Summary:\nHigh Throughput Screening. Freshly passaged cells were dispensed into 1536-well assay plates at 4 ul/well in DMEM containing phenol red (Invitrogen), 10% FCS (Hyclone), and 100 units/ml Penicillin, 100 ug/ml Streptomycin (Invitrogen) and incubated at 37 C with 5% CO2 for 20 to 36 hrs before the robotic screening. The screen was initiated by addition of 4 ul/well membrane potential dye containing 100 uM RO 20-1724 (Sigma Aldrich), followed by 60 min incubation at room temperature to allow for dye equilibration across the cell membrane. 23 nl/well compound or control was then added to the assay plates, which were incubated for additional 30 min before reading a Envision fluorescence plate reader (Perkin Elmer) in bottom-read mode for fluorescence intensity (emission at 590 nm).\nKeywords: cAMP, CNG Ion Channel, quantitative high throughput screening, qHTS, HTS, probe identification, CNG, cAMP, cyclic nucleotide gated ion channel PubChem", "values": [{"smiles": "CCOC(=O)C1CCN(c2ncnc3c2oc2ccc(Br)cc23)CC1", "Potency": "25.1 µM (active)"}, {"smiles": "CCOC(=O)c1cc2occc2n1CC(=O)N1CCN(C(=O)c2ccco2)CC1", "activation": "-0.0256% (inactive)"}, {"smiles": "C[C@@H]1O[C@@H](O[C@@H]2[C@@H](O)[C@H](OCCc3ccc(O)c(O)c3)O[C@H](CO[C@@H]3O[C@H](CO)[C@@H](O)[C@H](O)[C@H]3O)[C@H]2OC(=O)/C=C/c2ccc(O)c(O)c2)[C@H](O)[C@H](O)[C@H]1O", "activation": "23.7% (inactive)"}, {"smiles": "COc1ccc(/C=C/NC(=O)Cc2ccc(OC)c(OC)c2)cc1", "activation": "28.5% [at 11.4 µM] (inactive) and 7.24% [at 11.4 µM] (inactive)"}, {"smiles": "N#Cc1nc(COc2ccc(-c3ccccc3)cc2)oc1NCc1cccnc1", "activation": "16.9% (inactive)"}, {"smiles": "Cc1ccc(C(=O)CSc2nnc(Cn3nnc4ccccc43)n2C)cc1", "activation": "1.67% (inactive)"}, {"smiles": "CC(C)[C@@H](OCc1ccccc1)[C@H](C)/C=N\\OC[C@@H](C)[C@H](OCc1ccccc1)C(C)C", "activation": "2.03% [at 11.4 µM] (inactive)"}, {"smiles": "CC(Cc1cccs1)NC(=O)NC1CCCCC1", "note": "(configuration not stated)", "activation": "6.28% (inactive)"}, {"smiles": "CSc1nnc(CNC(=O)c2ccccc2)n1-c1ccc(F)cc1", "activation": "-1.99% (inactive)"}, {"smiles": "O=C(Nc1c(-c2ccccc2)nc2c(Br)cc(Br)cn12)c1ccco1", "Potency": "20 µM (active)"}, {"smiles": "O=C(NCc1ccco1)c1nc(-c2ccccc2)n(-c2ccccc2)n1", "activation": "22.4% (inactive)"}, {"smiles": "CC(C)(C)NC(=O)C(c1ccco1)N(Cc1ccc2c(c1)OCO2)C(=O)Cn1nnc2ccccc21", "note": "(configuration not stated)", "Potency": "15.8 µM (active)"}, {"smiles": "COc1ccccc1-c1nc(NCc2cccs2)c2ccccc2n1", "Potency": "25.1 µM (active)"}, {"smiles": "Fc1ccc(OCc2nn3c(Cn4nnc5ccccc54)nnc3s2)cc1", "activation": "9.34% (inactive)"}, {"smiles": "c1ccc(Oc2ccccc2)cc1", "activation": "-32.5% (inactive)"}, {"smiles": "Cc1cc(C)cc(OCc2nnc(SCC(=O)Nc3ccccc3)o2)c1", "activation": "6.95% (inactive)"}, {"smiles": "CCC(C(=O)NC1CCCC1)N(C(=O)c1snc(C(N)=O)c1N)c1ccc2c(c1)OCCO2", "note": "(configuration not stated)", "Potency": "25.1 µM (active)"}, {"smiles": "CC(C)(C)NC(=O)C(c1ccncc1)N(C(=O)CNC(=O)c1ccco1)c1ccc2c(c1)OCO2", "note": "(configuration not stated)", "activation": "-1.28% (inactive)"}, {"smiles": "Fc1ccc(Cn2nnnc2C(c2cccs2)N2CCCCCC2)cc1", "note": "(configuration not stated)", "Potency": "31.6 µM (active)"}, {"smiles": "O=C(Nc1ccccc1N1CCN(c2ccccc2)CC1)c1cccc(F)c1", "Potency": "3.98 µM (active)"}, {"smiles": "O=C(Nc1ccccc1)N[C@H]1C[C@H](C(=O)O)Nc2cc(Cl)cc(Cl)c21", "activation": "8% (inactive)"}, {"smiles": "CC(C)C(c1nnnn1Cc1ccccc1)N1CCC(C(N)=O)CC1", "note": "(configuration not stated)", "activation": "3.61% (inactive)"}, {"smiles": "Cc1nc2nc[nH]n2c(=O)c1NC(=O)c1cccc(OCC(C)C)c1", "activation": "4.26% (inactive)"}, {"smiles": "O=C(c1cccc(F)c1)N1CCC2(CC1)CCN(c1ccccc1)CC2", "activation": "-0.919% (inactive)"}, {"smiles": "O=c1c(CCc2ccccc2)nc2cncnc2n1C1CC1", "activation": "2.16% (inactive)"}, {"smiles": "CCC[C@@H]1C[C@@]1(CCC)C(NC(=O)c1ccc(-c2ccccc2)cc1)c1cccc(Cl)c1", "note": "(some centres not stated)", "activation": "-2.94% (inactive)"}, {"smiles": "CC1CCCCN1CC(=O)NCc1ccc2c(c1)OCO2", "note": "(configuration not stated)", "activation": "10% (inactive)"}, {"smiles": "COc1ccc(CCn2nnnc2C(c2ccccc2)N2CCN(C)CC2)cc1OC", "note": "(configuration not stated)", "activation": "26.2% (inactive)"}, {"smiles": "COC(=O)c1oc2ccc(Br)cc2c1NC(C)=O", "activation": "10.9% (inactive)"}, {"smiles": "CCC(=O)Oc1cccc(C(=O)Nc2ccc(-c3nnc(-c4ccco4)o3)cc2)c1", "activation": "1.31% (inactive)"}, {"smiles": "N#Cc1ccc(C(c2nnnn2CCc2ccccc2)N2CCCCCC2)cc1", "note": "(configuration not stated)", "Potency": "15.8 µM (active)"}, {"smiles": "CO/N=C\\[C@@H](C)[C@H](OCc1ccccc1)C(C)C", "activation": "-0.643% [at 11.4 µM] (inactive)"}, {"smiles": "COc1ccc(OC)c(C(=O)c2coc3ccc(OC)cc23)c1", "Potency": "10 µM (active)"}, {"smiles": "CC1(C)OC(C(O)(c2ccccc2)c2ccccc2)C(C(O)(c2ccccc2)c2ccccc2)O1", "note": "(configuration not stated)", "activation": "25.8% [at 11.4 µM] (inactive)"}, {"smiles": "O=C(CSc1nnc(-c2ccoc2)o1)N1CCOCC1", "activation": "-3.67% (inactive)"}, {"smiles": "Nc1nonc1-c1nc2ccccc2n1Cc1ccc(F)cc1", "Potency": "20 µM (active)"}, {"smiles": "CC1CN(C2CCCCC2)c2nc3c(c(=O)n(C)c(=O)n3C)n2C1", "note": "(configuration not stated)", "activation": "-0.0916% (inactive)"}, {"smiles": "C=CC(=O)c1ccc2ccccc2c1", "activation": "8.58% (inactive)"}, {"smiles": "NC(=O)COc1ccc2c3c(c(=O)oc2c1)CCCCC3", "activation": "-1.24% (inactive)"}, {"smiles": "CCOC(=O)c1cc2cc(-c3c(C(=O)OCC)oc4cc(O)cc(O)c4c3=O)ccc2o1", "activation": "-9.15% (inactive)"}, {"smiles": "Cc1ccccc1NC(=O)c1cnn(-c2ccccc2)c1NC(=O)c1ccco1", "activation": "5.37% (inactive)"}, {"smiles": "Cc1ccc(C)c(N2CCN(C(=O)CCc3nc4ccccc4[nH]3)CC2)c1", "activation": "1.94% (inactive)"}, {"smiles": "c1ccc(-n2nnnc2N2CCOCC2)cc1", "activation": "-5.36% (inactive)"}, {"smiles": "O=C(Nc1ccc(Oc2ccccc2)cc1)c1ccco1", "activation": "9.26% (inactive)"}, {"smiles": "COc1ccc(CCN(Cc2cc3cccc(C)c3[nH]c2=O)C(=O)N2CCCC2)cc1OC", "activation": "4.44% (inactive)"}, {"smiles": "COCCOC(=O)C1=C(C)NC(=O)CC1c1cc2c(cc1Br)OCO2", "note": "(configuration not stated)", "activation": "-2.69% (inactive)"}, {"smiles": "CC(=O)Nc1ccc(N2CCOCC2)c(C(=O)Nc2cccc(C)c2)c1", "activation": "-0.0802% (inactive)"}, {"smiles": "Cn1c(=O)c2c(nc(N3CCCCCC3)n2CC(O)COc2ccc(Cl)cc2)n(C)c1=O", "note": "(configuration not stated)", "activation": "-35.3% (inactive)"}, {"smiles": "O=C1[C@H]2[C@H]3[C@H](O)[C@H](O)C/C(=N/OCc4ccccc4)[C@H]3CC[C@@H]2C(=O)N1Cc1ccccc1", "activation": "-2.25% [at 11.4 µM] (inactive)"}, {"smiles": "CCCC(=O)C1=C(N(C)c2ccccc2)CC(C)(C)C(C(=O)OC)C1=O", "note": "(configuration not stated)", "activation": "7.86% (inactive)"}, {"smiles": "COC(=O)c1ccccc1NC(=O)Cn1nc(C(F)(F)F)c2c1CCC2", "Potency": "25.1 µM (active)"}, {"smiles": "COc1ccccc1-c1nc(NCCNC(C)=O)c2ccccc2n1", "activation": "8.51% (inactive)"}, {"smiles": "N#Cc1nc(-c2ccc(OCc3ccccc3)cc2)oc1NCCCN1CCOCC1", "activation": "-0.986% (inactive)"}, {"smiles": "CNc1cc(-c2c(C)noc2C)ncn1", "Potency": "3.98 µM (active)"}, {"smiles": "COc1ccccc1C(=O)C(O)c1ccccc1OC", "note": "(configuration not stated)", "activation": "7.49% (inactive)"}, {"smiles": "Cc1cccc(OCc2nnc(SCc3nc4cc(C(F)(F)F)ccc4c(=O)[nH]3)o2)c1", "activation": "2.42% (inactive)"}, {"smiles": "CCCn1c(C)nc2c(NCCCCN(CC)CC)nc(C)nc21", "activation": "4.8% (inactive)"}, {"smiles": "CS(=O)(=O)N1CCN(C(=O)c2cc3ccccc3oc2=O)CC1", "activation": "-3.19% (inactive)"}, {"smiles": "COc1ccc2[nH]c(=O)c(CN(CC3CCCO3)C(=O)Nc3ccccc3)cc2c1", "note": "(configuration not stated)", "activation": "7.93% (inactive)"}, {"smiles": "Cc1cc2c(cc1C)NC1=C(N2)O[C@H](c2c[nH]c3ccc(COc4ccccc4)cc23)C1=O", "activation": "3.07% [at 11.4 µM] (inactive)"}, {"smiles": "O=P(O)(CN1CCCCC1)CN1CCCCC1", "activation": "4.02% (inactive)"}, {"smiles": "CCOC(=O)N/N=C1/C[C@@H](O)[C@@H](O)[C@@H]2[C@@H]3C(=O)N(CC)C(=O)[C@H]3CC[C@H]12", "activation": "2.56% [at 11.4 µM] (inactive)"}]}]}
